The values below come from the supplement of paper PMC11732987, “Enantioselective OTUD7B fragment discovery through chemoproteomics screening and high-throughput optimisation” (Communications Chemistry, 2025).

Common to all, as to assay: log2 ratio of Biotin-Ahx-Ub-VS probe labelling (fragment/DMSO); higher = less target engagement (more negative = stronger competition), active = hit call of the paper (q ≤ 0.05, log2 ratio ≤ -1)
Conditions in all cases: compound concentration: 200 uM; treatment time: 3 h

One assay has as its target T1, OTUD6B (UniProt Q8N6M0).
T1 sequence (whole entry): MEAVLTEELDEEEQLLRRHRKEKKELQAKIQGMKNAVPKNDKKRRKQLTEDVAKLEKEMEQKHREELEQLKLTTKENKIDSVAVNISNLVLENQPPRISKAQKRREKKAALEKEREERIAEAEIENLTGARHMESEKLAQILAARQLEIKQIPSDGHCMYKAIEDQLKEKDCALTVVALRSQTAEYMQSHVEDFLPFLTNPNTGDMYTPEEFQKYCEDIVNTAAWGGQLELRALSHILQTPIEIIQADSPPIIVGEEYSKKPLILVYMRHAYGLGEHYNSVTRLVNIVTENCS
In a few lines: (§1)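 HEK293T lysate in Tris/CHAPS/IGEPAL buffer with protease inhibitors (495 µg per sample) was given fragment at 200 µM or vehicle for 3 h, in triplicate. It then received Biotin-Ahx-Ub-VS at 0.5 µM final for 1 h. Labelled DUBs were NeutrAvidin-enriched, digested with LysC and trypsin, and run by diaPASEF LC-MS/MS. Values are average log2 fragment/vehicle ratios by unpaired t-test on global-median-normalised Spectronaut quantities of proteins with ≥2 unique peptides.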

A further assay concerns the target T2, OTUD7B (UniProt Q6GQQ9).
T2 sequence (whole entry): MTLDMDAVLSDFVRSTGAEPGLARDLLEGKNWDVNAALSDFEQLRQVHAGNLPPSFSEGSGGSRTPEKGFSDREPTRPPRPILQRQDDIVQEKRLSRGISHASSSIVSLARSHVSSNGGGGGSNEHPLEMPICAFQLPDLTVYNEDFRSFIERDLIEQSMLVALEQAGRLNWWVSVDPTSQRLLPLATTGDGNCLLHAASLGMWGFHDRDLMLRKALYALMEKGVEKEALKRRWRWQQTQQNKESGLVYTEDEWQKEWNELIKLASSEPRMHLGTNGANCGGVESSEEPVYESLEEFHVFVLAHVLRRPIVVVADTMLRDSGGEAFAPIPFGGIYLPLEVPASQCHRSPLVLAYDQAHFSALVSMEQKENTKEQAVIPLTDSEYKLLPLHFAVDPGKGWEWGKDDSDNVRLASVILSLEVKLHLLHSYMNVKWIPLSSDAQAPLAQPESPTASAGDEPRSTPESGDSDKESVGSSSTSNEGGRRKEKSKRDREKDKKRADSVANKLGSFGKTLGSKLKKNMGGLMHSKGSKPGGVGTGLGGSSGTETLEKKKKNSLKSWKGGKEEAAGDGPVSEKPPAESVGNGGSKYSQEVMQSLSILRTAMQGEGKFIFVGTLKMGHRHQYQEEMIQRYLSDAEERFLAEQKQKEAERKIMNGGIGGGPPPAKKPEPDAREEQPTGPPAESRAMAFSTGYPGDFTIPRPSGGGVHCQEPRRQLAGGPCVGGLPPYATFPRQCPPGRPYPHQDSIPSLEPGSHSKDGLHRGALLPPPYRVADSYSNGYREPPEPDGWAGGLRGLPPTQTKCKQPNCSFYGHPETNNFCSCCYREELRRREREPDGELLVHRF
In a few lines: as §1

Another assay concerns the target PRPF8 (UniProt Q6P2Q9). The method in brief:
as §1

The target of the next assay is T3, PSMD7 (UniProt P51665).
T3 sequence (whole entry): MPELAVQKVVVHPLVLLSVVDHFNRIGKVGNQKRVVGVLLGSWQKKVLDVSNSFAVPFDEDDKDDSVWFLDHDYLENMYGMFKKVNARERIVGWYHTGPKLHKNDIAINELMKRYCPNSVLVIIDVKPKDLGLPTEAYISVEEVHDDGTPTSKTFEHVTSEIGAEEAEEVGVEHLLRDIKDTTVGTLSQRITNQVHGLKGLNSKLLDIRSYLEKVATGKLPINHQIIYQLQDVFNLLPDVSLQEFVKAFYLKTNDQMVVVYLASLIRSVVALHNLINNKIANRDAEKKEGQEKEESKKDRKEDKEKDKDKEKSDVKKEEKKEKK
The method in brief:
as §1

A further assay deals with UCHL1 (UniProt P09936). In a few lines: as §1
Sequence of UCHL1 (P09936 whole entry, looked up): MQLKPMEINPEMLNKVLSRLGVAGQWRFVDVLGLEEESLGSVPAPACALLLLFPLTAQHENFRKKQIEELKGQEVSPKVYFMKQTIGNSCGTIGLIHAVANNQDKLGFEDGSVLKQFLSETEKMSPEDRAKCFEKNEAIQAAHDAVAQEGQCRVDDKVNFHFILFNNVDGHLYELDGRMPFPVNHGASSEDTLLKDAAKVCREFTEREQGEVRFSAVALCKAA
The target of the next assay is T4, UCHL3 (UniProt P15374).
T4 sequence (whole entry): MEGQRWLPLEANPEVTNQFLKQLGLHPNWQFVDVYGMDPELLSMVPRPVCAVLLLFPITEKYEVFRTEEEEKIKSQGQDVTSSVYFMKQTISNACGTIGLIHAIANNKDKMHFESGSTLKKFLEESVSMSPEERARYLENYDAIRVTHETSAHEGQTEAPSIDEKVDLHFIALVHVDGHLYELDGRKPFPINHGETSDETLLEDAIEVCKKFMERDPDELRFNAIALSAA
In a few lines:
as §1

A further assay deals with T5, UCHL5 (UniProt Q9Y5K5).
T5 sequence (whole entry): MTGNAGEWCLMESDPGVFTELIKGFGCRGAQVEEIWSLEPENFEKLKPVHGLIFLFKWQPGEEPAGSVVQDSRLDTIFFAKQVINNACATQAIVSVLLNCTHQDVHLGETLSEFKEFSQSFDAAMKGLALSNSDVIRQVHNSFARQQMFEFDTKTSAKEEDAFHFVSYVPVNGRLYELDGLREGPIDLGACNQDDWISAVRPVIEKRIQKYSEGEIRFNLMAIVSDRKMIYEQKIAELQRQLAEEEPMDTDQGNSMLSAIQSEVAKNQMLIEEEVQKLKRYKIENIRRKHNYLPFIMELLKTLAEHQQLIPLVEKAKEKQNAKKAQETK
The method in brief:
as §1

In the next assay the target is USP10 (UniProt Q14694). In a few lines:
as §1

A further assay has as its target T6, USP15 (UniProt Q9Y4E8).
T6 sequence (whole entry): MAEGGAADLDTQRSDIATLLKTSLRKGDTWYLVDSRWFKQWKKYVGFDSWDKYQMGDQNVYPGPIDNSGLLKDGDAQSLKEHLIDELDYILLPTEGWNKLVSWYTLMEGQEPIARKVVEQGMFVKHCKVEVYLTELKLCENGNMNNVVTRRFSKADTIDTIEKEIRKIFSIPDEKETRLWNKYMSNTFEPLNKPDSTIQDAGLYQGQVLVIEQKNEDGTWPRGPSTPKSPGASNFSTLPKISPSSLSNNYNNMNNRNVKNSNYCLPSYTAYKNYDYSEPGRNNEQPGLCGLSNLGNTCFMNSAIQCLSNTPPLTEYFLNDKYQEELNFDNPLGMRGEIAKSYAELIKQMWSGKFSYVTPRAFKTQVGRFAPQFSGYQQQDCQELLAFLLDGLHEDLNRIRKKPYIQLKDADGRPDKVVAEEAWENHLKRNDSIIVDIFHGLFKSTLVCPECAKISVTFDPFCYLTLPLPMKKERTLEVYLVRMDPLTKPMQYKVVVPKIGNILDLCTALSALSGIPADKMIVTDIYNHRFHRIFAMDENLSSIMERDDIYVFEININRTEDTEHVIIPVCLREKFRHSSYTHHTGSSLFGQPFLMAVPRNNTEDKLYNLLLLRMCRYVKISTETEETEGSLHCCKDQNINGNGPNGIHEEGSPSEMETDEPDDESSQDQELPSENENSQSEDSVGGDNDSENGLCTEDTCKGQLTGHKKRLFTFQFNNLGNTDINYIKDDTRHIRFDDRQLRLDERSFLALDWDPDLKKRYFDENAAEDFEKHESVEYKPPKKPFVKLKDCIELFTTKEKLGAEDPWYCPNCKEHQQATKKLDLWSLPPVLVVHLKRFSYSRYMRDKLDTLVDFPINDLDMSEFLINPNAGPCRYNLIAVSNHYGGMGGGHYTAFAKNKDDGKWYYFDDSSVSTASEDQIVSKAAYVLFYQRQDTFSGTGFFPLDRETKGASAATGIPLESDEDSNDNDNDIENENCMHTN
In a few lines: as §1

In another assay the target is USP16 (UniProt Q9Y5T5). The method in brief: as §1
Sequence of USP16 (Q9Y5T5 whole entry, looked up): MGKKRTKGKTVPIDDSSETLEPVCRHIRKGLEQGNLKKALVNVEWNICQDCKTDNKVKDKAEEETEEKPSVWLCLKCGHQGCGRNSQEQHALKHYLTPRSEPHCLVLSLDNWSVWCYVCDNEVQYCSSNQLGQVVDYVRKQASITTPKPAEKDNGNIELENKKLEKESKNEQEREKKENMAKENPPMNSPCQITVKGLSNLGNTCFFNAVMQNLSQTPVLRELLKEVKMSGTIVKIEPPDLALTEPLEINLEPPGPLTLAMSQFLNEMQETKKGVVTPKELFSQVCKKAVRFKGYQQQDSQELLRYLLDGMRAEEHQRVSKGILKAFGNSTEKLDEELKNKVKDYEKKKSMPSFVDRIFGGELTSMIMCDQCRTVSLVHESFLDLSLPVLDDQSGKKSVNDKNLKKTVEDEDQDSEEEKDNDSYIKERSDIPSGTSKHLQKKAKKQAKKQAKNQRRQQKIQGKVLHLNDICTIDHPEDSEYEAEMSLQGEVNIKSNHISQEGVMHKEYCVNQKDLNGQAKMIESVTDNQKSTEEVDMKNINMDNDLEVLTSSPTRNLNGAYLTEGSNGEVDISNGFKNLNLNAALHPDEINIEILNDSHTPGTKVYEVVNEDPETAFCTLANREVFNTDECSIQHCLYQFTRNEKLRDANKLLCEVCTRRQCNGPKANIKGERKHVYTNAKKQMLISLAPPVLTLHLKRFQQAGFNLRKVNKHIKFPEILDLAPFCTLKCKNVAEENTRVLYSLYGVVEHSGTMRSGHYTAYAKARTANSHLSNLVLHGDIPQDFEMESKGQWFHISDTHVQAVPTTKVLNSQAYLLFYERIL

Values without a mark were called inactive.

Sequence of USP10 (Q14694 whole entry): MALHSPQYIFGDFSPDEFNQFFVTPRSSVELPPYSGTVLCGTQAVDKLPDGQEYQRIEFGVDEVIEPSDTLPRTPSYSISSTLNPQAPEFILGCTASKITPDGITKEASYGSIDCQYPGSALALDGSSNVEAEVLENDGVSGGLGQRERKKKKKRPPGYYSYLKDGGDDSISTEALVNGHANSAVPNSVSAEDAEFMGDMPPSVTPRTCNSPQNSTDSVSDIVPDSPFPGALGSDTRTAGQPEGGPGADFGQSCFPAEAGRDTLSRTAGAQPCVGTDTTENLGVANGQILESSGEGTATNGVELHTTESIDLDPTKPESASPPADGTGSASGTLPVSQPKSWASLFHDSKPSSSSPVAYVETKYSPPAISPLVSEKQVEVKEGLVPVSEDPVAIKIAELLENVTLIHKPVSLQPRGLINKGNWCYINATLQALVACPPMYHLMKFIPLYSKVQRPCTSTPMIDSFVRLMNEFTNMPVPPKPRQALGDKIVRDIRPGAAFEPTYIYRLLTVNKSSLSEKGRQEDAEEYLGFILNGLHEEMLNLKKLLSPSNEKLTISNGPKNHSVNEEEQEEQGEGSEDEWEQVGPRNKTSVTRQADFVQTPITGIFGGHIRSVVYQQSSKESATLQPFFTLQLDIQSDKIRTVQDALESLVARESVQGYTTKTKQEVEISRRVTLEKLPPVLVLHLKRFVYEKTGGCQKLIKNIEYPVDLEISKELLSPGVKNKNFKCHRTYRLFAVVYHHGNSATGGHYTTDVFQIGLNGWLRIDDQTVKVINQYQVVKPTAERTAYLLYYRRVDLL

On to `O=C(CCl)NCCc1ccc2c(c1)OCCO2`, for which the “log2 ratio of Biotin-Ahx-Ub-VS probe labelling” value is -0.218 with OTUD6B; -0.434 with OTUD7B; 0.0207 in the assay with PRPF8; -0.153 with PSMD7; -1.2 (active) in the assay with UCHL1; -0.0656 in the assay with UCHL3. Also, the “log2 ratio of Biotin-Ahx-Ub-VS probe labelling” value with UCHL5 is -0.156; with USP10, -0.3; with USP15, -0.184; in the assay with USP16, 0.248.
